The campaign covered roughly 410,000 compounds. About 7,200 (1.8%) were called active. About 7% were inconclusive and are not listed. The entries come from a sample that favours actives as a whole. Values without a mark were called inactive. The call rests on the fitted dose curve; in most records, active means well fitted activation curve with a large enough effect; inconclusive means small, poorly fitted or top-dose-only effect, or another doubt; inactive means no such curve, though single readings can be large or run the other way.
test: qHTS of TDP-43 Inhibitors; details: TDP-43 expressing yeast growth rescue, BacTiter-Glo, 24 h; series mostly up to 46.1 µM; growth rescue (activation): at the top concentration; further: nearly all actives have a fitted effect of over 50% in size; on growth rescue (activation): % of control where 0% means no effect
Summary of the method: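 In this qHTS, compounds that restore growth of yeast expressing TDP-43 appear as activators. Cells (OD600=0.02, galactose medium, raffinose-pregrown) are incubated with compound 24 hr at 30 deg C and growth is quantified by BacTiter-Glo.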
Potency means the concentration at half of the fitted maximal effect.

SMILES	growth rescue (activation)	Potency
CCOc1cccc(NC(=O)c2ccc(F)c(S(=O)(=O)N(CC)c3cccc(C)c3)c2)c1	10.1%	
COC(=O)c1cc2c(N)c(C(=O)c3ccc(Cl)cc3)sc2nc1C(OC)OC	11.8%	
CCOc1ccccc1NC(=O)Cn1c2ncccc2c(=O)n1-c1ccc(C)c(C)c1	0%	
Cc1ccc(-c2cn3c(n2)sc2cc(C(=O)NCc4cccs4)ccc23)c(C)c1	-0.34% [at 9.22 µM]	
COc1cc(OC)cc(-c2nc3nc(C)c(CCC(=O)Nc4ccccc4)c(C)n3n2)c1	1.76%	
CSCc1cc(N2CCOCC2)nc(SCc2ccc(Cl)cc2Cl)n1		22.4 µM (active)
Cc1ccc(-c2nnc(SCc3ccccc3C)o2)cc1	14.3%	
CC1CCc2noc(NC(=O)c3ccc([N+](=O)[O-])cc3)c2C1 (centres undefined)	6.42%	
O=C(Cc1ccc(Cl)cc1)NCC(c1cccs1)S(=O)(=O)c1ccc(Cl)cc1 (centres undefined)	0.548% [at 9.22 µM]	
Cn1c(=O)c2c(nc(SCC(=O)Nc3ccc(F)cc3)n2Cc2ccc(Cl)cc2)n(C)c1=O	12.5%	
O=C(NCCc1ccccc1)c1ccc2c(c1)N(Cc1ccccc1)C(=O)c1ccccc1S2(=O)=O	26.3%	
COc1ccc2c(c1)CCc1c(C(=O)Nc3cc(C)ccc3O)noc1-2	13%	
O=C(C1CCN(c2nnc(-n3cccc3)s2)CC1)N1CCc2ccccc2C1		35.5 µM (active)
O=C1N(Cc2ccccc2)c2ccc(Cl)cc2C1(O)c1c[nH]c2ccccc12 (centres undefined)	25.9%	
Oc1ccc(-c2nncn2-c2ccccc2)cc1	7.88%	
O=C(c1ccc(N2CCOCC2)c([N+](=O)[O-])c1)N1CCN(c2ccccc2F)CC1		14.1 µM (active)
COc1ccccc1-c1cc2nc(NCc3cccc(Cl)c3)ccn2n1		17.8 µM (active)
FC(F)Oc1ccccc1NC(=S)Nc1cccc(Cl)c1Cl		17.8 µM (active)
CC(C)(CNC(=O)Cc1ccc(Cl)cc1Cl)N1CCOCC1	-19.1%	
COc1cc(NC(=O)c2noc3c2CSc2ccccc2-3)cc(OC)c1OC	-10.4%	
CCc1ccc2ncc3c(-c4ccc(C)cc4)nn(CC(=O)NCc4ccccc4)c3c2c1	24.3%	
CCc1ccccc1NS(=O)(=O)c1ccc2nc(-c3ccccc3)[nH]c2c1	23%	

SMILES	growth rescue (activation)	Potency
O=C(Cn1c(-c2cccs2)cc2ccccc21)NCCc1ccc(Cl)cc1	-24.1%	
CC(N=Cc1nc(-c2ccccc2)oc1O)c1ccccc1 (centres undefined)		12.6 µM (active)
CCN(CC)S(=O)(=O)c1nnc(NC(=O)COc2ccccc2Cl)s1	22.7%	
O=C(Nc1ccc2nc(SCC(=O)N3CCCc4ccccc43)sc2c1)c1ccc(F)cc1	12.4%	
Cc1cccc(-n2c(SCC(N)=O)nc3c(oc4ccccc43)c2=O)c1	26.1%	
Cc1ccc(C)c(NC(=O)C2CCCN(S(=O)(=O)c3cn(C)cn3)C2)c1 (centres undefined)	16.4%	
CC1CCCN(Cc2c(O)ccc3c(=O)c(Oc4ccc(C(C)(C)C)cc4)c(C(F)(F)F)oc23)C1 (centres undefined)	12.6%	
Cc1ccc(Sc2ccc(NC(=O)c3ccc(F)cc3)cc2C#N)cc1	-20.1%	
COc1ccc(Cn2cc(CN3CCS(=O)(=O)N(Cc4ccc(-c5cccc(Cl)c5)cc4)C(C)C3=O)nn2)cc1 (centres undefined)	17.6%	
CC(C)OC(=O)c1ccc(COc2ccc3ccc(=O)oc3c2)o1		11.2 µM (active)
CCCCOc1ccc(NC(=O)c2cc3c(n(-c4ccc(Cl)cc4)c2=O)CCCC3=O)cc1	-8.97%	
Brc1ccc(Nc2c3c(nc4ncnn24)CCC3)cc1		12.6 µM (active)
CC(C)C1C(=O)N(Cc2cn(CCC3OCCO3)nn2)CCS(=O)(=O)N1Cc1ccc(-c2ccccc2C(F)(F)F)cc1 (centres undefined)		35.5 µM (active)
CCc1cc(C(c2ccccc2OC)N2CCOCC2)c(NC(=O)c2ccccc2)s1 (centres undefined)		20 µM (active)
COc1cc(OC)c(OC)cc1/C=C/c1nc2ccccc2c(=O)n1-c1ccc(Br)c(C)c1		22.4 µM (active)
CCOC(=O)c1ccc(NC(=O)c2csc3c2CCCCC3)cc1		20 µM (active)
Cc1ccc(CN2CCC(CNC(=O)c3cnn(-c4ccc(C)cc4)c3C3CCN(C(=O)OC(C)(C)C)CC3)CC2)cc1	-10.7%	
CC(C)(C)C1CCc2c(sc(NC(=O)c3ccccc3F)c2C(=O)N2CCCCC2)C1 (centres undefined)	0%	
COc1cccc(C(NC(C)=O)c2nc(-c3ccccc3OC)cs2)c1 (centres undefined)	13.7%	
COc1ccc(OC)c(NC(=O)CSC2=Nc3ccccc3C3=NC(CC(=O)NCCc4ccccc4)C(=O)N23)c1 (centres undefined)	0%	
COc1ccc(C2=NC3(CCCCC3)N(CC(=O)Nc3ccc(C(C)C)cc3)C2=O)cc1	19.3%	
COc1ccccc1N1CCN(C(CNC(=O)C(=O)NCc2ccc(C)cc2)c2cccnc2)CC1 (centres undefined)	7.84%	

SMILES	growth rescue (activation)	Potency
CCN(CC)C(=O)CSc1nc2ccsc2c(=O)n1Cc1ccccc1Cl	13.3%	
CN1CCN(C(CNC(=O)c2ccccc2F)c2ccc3c(c2)OCO3)CC1 (centres undefined)	22.5%	
Nc1nc(Nc2ccccc2F)nc(NC2CCCCC2)c1[N+](=O)[O-]	-5.06%	
COc1ccccc1NC(=O)c1cc(S(=O)(=O)NCCc2ccccc2)ccc1F	26%	
COc1ccc2c(CC(=O)NNC(=O)c3ccccc3F)coc2c1	-11.2%	
COc1ccc(C(=O)N2CCC(c3nc4ccccc4o3)CC2)cc1	-8.9%	
COc1ccc(C2=NN(C(C)=O)C(c3ccccc3)C2)cc1 (centres undefined)		14.1 µM (active)
Cc1ccc(-n2c(=O)c3cccnc3n2CC(=O)NCc2ccc(F)cc2)cc1C		12.6 µM (active)
Cc1ccc(-c2nn(CCC(=O)Nc3ccc(Cl)c(Cl)c3)c(=O)c3ccccc23)cc1	-5.81%	
CCCCNC(=O)CSc1nc2cc3c(cc2c(=O)n1CCCCCC(=O)NCc1ccc2c(c1)OCO2)OCO3	18.1%	
COc1cc([N+](=O)[O-])ccc1NC(=S)N1CCN(c2ccccn2)CC1	-14.3%	
CN1CCN(Cc2c(C(=O)N3CCc4ccccc4C3)nc3ccc(Cl)cn23)CC1	5.77%	
CCOc1ccc(CNC(=O)c2cc(-c3ccc(Cl)s3)nc3ccccc23)cc1	22.8%	
Cc1cc(-c2cccs2)nc(-n2cccc2)n1		12.6 µM (active)
Cc1oc2cc([N+](=O)[O-])c(O)c([N+](=O)[O-])c2c1C(=O)c1ccc(Br)cc1	-43.2% [at 9.22 µM]	
O=C(CN1C(=O)COc2ccc(S(=O)(=O)N3CCCCCC3)cc21)N1CCN(c2cccc(C(F)(F)F)c2)CC1	-15.3%	
Cc1nnc(C)n1-c1ccc(C(=O)Nc2cccc(Br)c2)cc1	3.68%	
CCn1cc(C(=O)NCc2ccc(C)cc2)c(=O)c2cc(S(=O)(=O)N3CCc4ccccc4C3)ccc21	-4%	
COc1ccc(-c2cn3nc(N4CCCC(C(=O)NCCCOC(C)C)C4)sc3n2)cc1 (centres undefined)	21.4%	
COC(=O)c1scc(-c2ccc(C)cc2)c1S(=O)(=O)Nc1cc(Cl)c(OC)cc1OC	8.06%	

From PubChem BioAssay AID652104 (National Center for Advancing Translational Sciences (NCATS), 2013)
